{
  "source": "PubChem BioAssay (NCATS)",
  "key": {"[1]": {"experiment": "Viability qHTS for spleen associated tyrosine kinase inhibitor (SYKi) naive MV4-11 cells (AID 1963823); also: nearly all actives have a fitted effect of over 40% in size", "procedure,_shortened": "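Viability of MV4-11 AML cells lacking prior SYK inhibitor exposure is scored by CellTiter-Glo luminescence following 72 hr compound incubation at 37 C, 5% CO2, seeded at 500 cells per well.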"}, "[2]": {"experiment": "Viability qHTS for spleen associated tyrosine kinase inhibitor (SYKi) drug resistant MV4-11 cells (AID 1963824); also: nearly all actives have a fitted effect of over 35% in size", "procedure,_shortened": "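SYK inhibitor-resistant MV4-11 AML cells, 500 per well, added to predispensed compounds and incubated 72 hr at 37 C, 5% CO2. Viability measured by CellTiter-Glo luminescence after 10 min at room temperature.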"}, "[3]": {"experiment": "Cellular viability qHTS for adrenocortical cancer (ACC) cell line NCI-H295R (AID 1963990); also: nearly all actives have a fitted effect of over 60% in size", "procedure,_shortened": "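Compound titrations (up to 46 uM final) are applied to NCI-H295R cultures for 48 h at 37C. Viable cell number is estimated by CellTiter-Glo signal, normalised to DMSO and doxorubicin controls.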"}},
  "note": "Several values for one entry are separate records, joined by “and”; a condition that tells them apart may be missing. Identical values can stand only once. Results filed as inconclusive are left out. Activity calls are given as the source filed them. Calls follow the shape of the dose curve; as a rule, active = well fitted curve in the direction sought with a large enough effect; inconclusive = small, poorly fitted or top-dose-only effect, or another doubt; inactive = no such curve, though single readings can be large; an effect the other way counts as inactive or inconclusive. Potency is read from the fitted curve at half-maximal effect.",
  "data": [
    {"smiles": "C=CC(=O)N1CC(N2CCN(C(=O)CNc3cc(C4(C)CC4)c(Cl)cc3O)CC2)C1", "values": [
      {"measurement": "Potency", "setting": "[1]", "value": "18.6 µM (active)"},
      {"measurement": "Potency", "setting": "[2]", "value": "16.6 µM (active)"},
      {"measurement": "Potency", "setting": "[3]", "value": "15.8 µM (active)"}
    ]},
    {"smiles": "O=C(CCN1CCC(c2ccccc2)C1)c1ccc2c(c1)OCCO2", "note": "(configuration not stated)", "values": [
      {"measurement": "Potency", "setting": "[1]", "value": "7.5 µM (active)"},
      {"measurement": "Potency", "setting": "[2]", "value": "10.6 µM (active)"},
      {"measurement": "Potency", "setting": "[3]", "value": "6.51 µM (active)"}
    ]},
    {"smiles": "CC/C(=C(/CC)c1ccc(O)cc1)c1ccc(O)cc1", "values": [
      {"measurement": "Potency", "setting": "[1]", "value": "16.6 µM (active)"},
      {"measurement": "Potency", "setting": "[2]", "value": "18.6 µM (active)"},
      {"measurement": "Potency", "setting": "[3]", "value": "3.66 µM (active) and 8.91 µM (active)"}
    ]},
    {"smiles": "Cc1sc2c(c1C)C(c1ccc(Cl)cc1)=N[C@@H](CC(=O)Nc1ccc(OCCOCCOCCOCCNc3cccc4c3C(=O)N(C3CCC(=O)NC3=O)C4=O)cc1)c1nnc(C)n1-2", "note": "(some centres not stated)", "values": [
      {"measurement": "Potency", "setting": "[1]", "value": "inactive"},
      {"measurement": "Potency", "setting": "[2]", "value": "0.0166 µM (active)"},
      {"measurement": "Potency", "setting": "[3]", "value": "3.98 µM (active)"}
    ]},
    {"smiles": "CCN(CC)CCOc1ccc(/C(=C(\\Cl)c2ccccc2)c2ccccc2)cc1", "values": [
      {"measurement": "Potency", "setting": "[1]", "value": "9.44 µM (active) and 8.2 µM (active)"},
      {"measurement": "Potency", "setting": "[2]", "value": "10.6 µM (active) and 10.3 µM (active)"},
      {"measurement": "Potency", "setting": "[3]", "value": "7.31 µM (active)"}
    ]},
    {"smiles": "CCCN(CCC)S(=O)(=O)c1ccc(C(=O)O)cc1", "values": [
      {"measurement": "Potency", "setting": "[1]", "value": "inactive"},
      {"measurement": "Potency", "setting": "[2]", "value": "inactive"},
      {"measurement": "Potency", "setting": "[3]", "value": "inactive"}
    ]},
    {"smiles": "COCC(=O)O[C@]1(CCN(C)CCCc2nc3ccccc3[nH]2)CCc2cc(F)ccc2[C@@H]1C(C)C", "values": [
      {"measurement": "Potency", "setting": "[1]", "value": "21.1 µM (active)"},
      {"measurement": "Potency", "setting": "[2]", "value": "13.3 µM (active)"},
      {"measurement": "Potency", "setting": "[3]", "value": "16.4 µM (active)"}
    ]},
    {"smiles": "Cn1nccc1Nc1nccc(-c2cc3c(s2)C(C)(C)N(CCN2CCOCC2)C3=O)n1", "values": [
      {"measurement": "Potency", "setting": "[1]", "value": "3.72 µM (active)"},
      {"measurement": "Potency", "setting": "[2]", "value": "3.72 µM (active)"},
      {"measurement": "Potency", "setting": "[3]", "value": "inactive"}
    ]},
    {"smiles": "CC[N+](CC)(CC)CCOc1ccc(/C=C/c2ccccc2)cc1", "values": [
      {"measurement": "Potency", "setting": "[1]", "value": "inactive"},
      {"measurement": "Potency", "setting": "[2]", "value": "inactive"},
      {"measurement": "Potency", "setting": "[3]", "value": "inactive"}
    ]}
  ]
}
